Source: PubChem BioAssay
The source made the active and inactive calls.

How the values were obtained:
[1] = E. coli DRC41 culture turbidity changes, primary screen, E. coli filamentation inducer project, strain DRC41, OD650, 48 h (AID 1152);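 also: E. coli MC1000 strain DRC41 lacking acrAB efflux pump and sulA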; settings: E. coli DRC41 (acrAB sulA), higher = more signal, called active from +8 up or from −8 down
[2] = small-molecule binders of probe aLefty1, primary screen, biochemical, small-molecule microarray, 635/667 nm fluorescence (AID 1153); settings: higher = more signal;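 also: score merges spot fluorescence with signal-to-noise ratio from the scanned slide images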
[3] = PSAC antagonists in infected red cells, primary screen, cell-based, P. falciparum Indochina, OD700, 1 h (AID 1154); settings: P. falciparum Indochina infected RBC osmotic lysis, higher = more signal, called active from +8 up or from −8 down
[4] = PSAC antagonists in infected red cells, primary screen, cell-based, P. falciparum Indochina, OD700, 2 h (AID 1155);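 also: lysis reports solute entry through the parasite surface anion channel PSAC; channel blockers reduce lysis of infected cells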; settings: P. falciparum Indochina infected erythrocytes, osmotic lysis OD700; higher = more signal, called active from +8 up or from −8 down
[5] = osmotic lysis modulators in infected erythrocytes, primary screen, PSAC antagonist project, cell-based, P. falciparum Indochina, OD700, 3 h (AID 1156); settings: higher = more signal, called active from +8 up or from −8 down
[6] = PSAC antagonists in infected red cells, primary screen, cell-based, P. falciparum Indochina, OD700, 18 h (AID 1157); settings: P. falciparum Indochina infected erythrocytes, osmotic lysis OD700, 18 h; higher = more signal, called active from +8 up or from −8 down
[7] = modulators of S6 phosphorylation in cells, primary screen, cell-based, A549, cytoblot, luminescence, serum-stimulated (AID 1158); settings: A549 phospho-S6 cytoblot, 5 h, higher = more signal;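 also: serum-stimulated A549 lung adenocarcinoma cells; signal is phosphorylated S6 detected by cytoblot immunostaining with HRP secondary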
[8] = biological target: NADPH oxidase 2 (Homo sapiens) (UniProt P04839); assay: NOX2-dependent H2O2 signal modulators, primary screen, NOX inhibitor project, cell-based, HEK293-NOX2, PMA-stimulated, Amplex Red fluorescence (AID 1159); settings: 45 min, higher = more signal, called active from +8 up or from −8 down; also: test concentration not given here
Chain of NADPH oxidase 2 (Homo sapiens) (P04839 whole entry, looked up): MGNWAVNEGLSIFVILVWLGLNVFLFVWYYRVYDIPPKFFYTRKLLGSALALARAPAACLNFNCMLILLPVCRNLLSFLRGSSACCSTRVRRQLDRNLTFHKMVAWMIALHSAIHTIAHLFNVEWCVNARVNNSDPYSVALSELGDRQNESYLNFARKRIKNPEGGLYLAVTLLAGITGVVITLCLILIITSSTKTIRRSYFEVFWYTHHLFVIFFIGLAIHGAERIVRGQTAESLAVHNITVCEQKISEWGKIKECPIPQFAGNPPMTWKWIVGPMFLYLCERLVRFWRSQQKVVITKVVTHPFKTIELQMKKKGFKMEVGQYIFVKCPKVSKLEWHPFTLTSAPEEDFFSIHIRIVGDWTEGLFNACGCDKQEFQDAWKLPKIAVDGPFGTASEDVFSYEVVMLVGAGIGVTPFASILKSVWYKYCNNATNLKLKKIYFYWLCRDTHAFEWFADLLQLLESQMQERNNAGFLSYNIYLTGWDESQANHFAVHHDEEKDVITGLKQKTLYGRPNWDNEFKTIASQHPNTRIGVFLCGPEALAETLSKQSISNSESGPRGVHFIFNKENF

[9] = biological target: NADPH oxidase 4 (Homo sapiens) (UniProt Q9NPH5); assay: NOX4-dependent H2O2 signal modulators, primary screen, NOX inhibitor project, cell-based, HEK293-NOX4, tetracycline-induced, Amplex Red fluorescence (AID 1160); settings: 45 min, higher = more signal, called active from +8 up or from −8 down
Chain of NADPH oxidase 4 (Homo sapiens) (Q9NPH5 whole entry, looked up): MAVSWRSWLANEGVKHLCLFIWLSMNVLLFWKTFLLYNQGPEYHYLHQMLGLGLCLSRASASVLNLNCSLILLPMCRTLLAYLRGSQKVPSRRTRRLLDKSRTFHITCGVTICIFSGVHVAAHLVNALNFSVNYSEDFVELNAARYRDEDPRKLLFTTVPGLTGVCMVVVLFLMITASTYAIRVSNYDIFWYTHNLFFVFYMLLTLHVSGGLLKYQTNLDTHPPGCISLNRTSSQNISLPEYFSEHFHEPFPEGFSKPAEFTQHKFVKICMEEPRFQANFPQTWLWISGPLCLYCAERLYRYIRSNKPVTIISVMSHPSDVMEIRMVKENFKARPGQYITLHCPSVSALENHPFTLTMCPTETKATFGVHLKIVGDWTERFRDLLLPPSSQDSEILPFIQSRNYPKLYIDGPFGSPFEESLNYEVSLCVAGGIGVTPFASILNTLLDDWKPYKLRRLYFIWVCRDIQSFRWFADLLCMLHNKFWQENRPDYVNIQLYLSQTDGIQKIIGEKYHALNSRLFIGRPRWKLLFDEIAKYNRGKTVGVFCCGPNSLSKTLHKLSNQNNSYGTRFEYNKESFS

[10] = biological target: NADPH oxidase 5 (Homo sapiens) (UniProt Q96PH1); assay: NOX5-dependent H2O2 signal modulators, primary screen, NOX inhibitor project, cell-based, HEK293-NOX5, Amplex Red fluorescence (AID 1161); settings: HEK293-NOX5, ionomycin, 45 min, higher = more signal
Chain of NADPH oxidase 5 (Homo sapiens) (Q96PH1 whole entry, looked up): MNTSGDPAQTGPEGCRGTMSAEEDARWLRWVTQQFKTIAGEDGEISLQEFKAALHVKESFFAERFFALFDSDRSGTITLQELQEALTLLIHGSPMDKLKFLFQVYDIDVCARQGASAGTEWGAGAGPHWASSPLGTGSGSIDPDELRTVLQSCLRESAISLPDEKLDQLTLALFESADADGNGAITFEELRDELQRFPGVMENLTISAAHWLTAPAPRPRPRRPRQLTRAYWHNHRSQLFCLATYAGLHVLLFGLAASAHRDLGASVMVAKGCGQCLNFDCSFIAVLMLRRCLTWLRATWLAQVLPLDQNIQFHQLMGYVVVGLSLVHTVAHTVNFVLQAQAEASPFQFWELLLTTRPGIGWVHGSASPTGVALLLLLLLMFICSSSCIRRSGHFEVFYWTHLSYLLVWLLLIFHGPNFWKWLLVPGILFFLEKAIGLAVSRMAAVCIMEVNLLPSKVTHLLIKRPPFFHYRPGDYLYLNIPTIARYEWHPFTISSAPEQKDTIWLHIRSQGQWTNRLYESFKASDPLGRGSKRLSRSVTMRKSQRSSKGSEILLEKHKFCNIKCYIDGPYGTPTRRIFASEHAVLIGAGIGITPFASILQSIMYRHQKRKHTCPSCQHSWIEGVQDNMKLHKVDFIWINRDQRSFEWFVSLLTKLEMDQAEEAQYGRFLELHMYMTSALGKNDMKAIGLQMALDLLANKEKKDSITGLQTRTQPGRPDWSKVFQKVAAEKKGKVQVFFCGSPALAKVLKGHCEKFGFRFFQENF

Structure (SMILES)	z-score [1]	composite z-score [2]	z-score [3]	z-score [4]	z-score [5]	z-score [6]	z-score [7]	z-score [8]	z-score [9]	z-score [10]
COC(=O)[C@H](C)NC(=O)CCC1CC(OC(=O)NCc2ccc3c(c2)OCO3)CC2(CCCC(COC(=O)NCC3CCCCC3)O2)O1 (stereo not given in full)	-0.23 (inactive)	-0.0984	0.858 (inactive)	-0.53 (inactive)	-0.508 (inactive)	-0.167 (inactive)	0.224	-0.373 (inactive)	0.62 (inactive)	-0.651
CCOC(=O)[C@H](CC(C)C)NC(=O)CCC1CC(OC(=O)NCCc2ccc(F)cc2)CC2(CCCC(COC(=O)NCCc3ccccc3OC)O2)O1 (stereo not given in full)	-0.501 (inactive)	-0.0603	-1.58 (inactive)	-0.344 (inactive)	-0.17 (inactive)	-0.142 (inactive)	-0.0491	0.00967 (inactive)	0.15 (inactive)	-0.0222
CO[C@H]1COC(=O)[C@H](C)NC(=O)[C@@H](C)COC(=O)[C@H]2CCCN2C(=O)CC=C[C@H]1C	-0.0911 (inactive)	-0.194	0.551 (inactive)	0.453 (inactive)	0.603 (inactive)	0.293 (inactive)	0.203	-0.752 (inactive)	0.0917 (inactive)	0.363
CC[C@@H](c1ccccc1)n1c(=O)n2n(c1=O)[C@H]1[C@H](O)[C@@H]3O[C@@H]3C(=O)[C@H]1CC2	0.289 (inactive)	-0.101	-0.48 (inactive)	-0.38 (inactive)	-0.0399 (inactive)	-0.139 (inactive)	-0.126	-6.29 (inactive)	-0.0502 (inactive)	0.324
CCOC(=O)C1=NO[C@]2(C=C(Br)C3(OCCCO3)[C@H]3O[C@H]32)C1	0.209 (inactive)	-0.0075	-0.228 (inactive)	0.142 (inactive)	-0.348 (inactive)	0.0748 (inactive)	-0.428	1.18 (inactive)	0.492 (inactive)	0.12
CCOC(=O)[C@H](CC(C)C)NC(=O)CCC1CC(OC(=O)NCc2cccc3ccccc23)CC2(CCCC(COC(=O)NCCOC)O2)O1 (stereo not given in full)	1.24 (inactive)	-0.0559	-0.137 (inactive)	0.184 (inactive)	-0.283 (inactive)	-0.196 (inactive)	0.142	1.05 (inactive)	0.96 (inactive)	-0.464
O=C(NN=C1C[C@@H](O)[C@@H](O)[C@@H]2[C@@H]3C(=O)N(Cc4ccccc4)C(=O)[C@@H]3CC[C@@H]12)OCc1ccccc1	0.151 (inactive)	0.0837	1.91 (inactive)	0.801 (inactive)	0.458 (inactive)	0.526 (inactive)	0.0339	-1.23 (inactive)	0.0701 (inactive)	0.224
CCOC(=O)[C@H](Cc1ccccc1)NC(=O)CCC1CC(OC(=O)NCCc2ccc(F)cc2)CC2(CCCC(COC(=O)NCc3ccccc3)O2)O1 (stereo not given in full)	-0.713 (inactive)	-0.152	-0.623 (inactive)	-0.567 (inactive)	-0.857 (inactive)	-0.144 (inactive)	0.0765	-0.0815 (inactive)	1.21 (inactive)	0.616
CO[C@@H]1C=CCC(=O)N[C@@H](C)C(=O)OC[C@@H](OC)[C@H](C)CCCC(=O)OC[C@H]1C	0.0058 (inactive)	0.0816	-1.15 (inactive)	-1.22 (inactive)	-0.683 (inactive)	-2.43 (inactive)	-0.417	0.57 (inactive)	0.957 (inactive)	0.645
COC(=O)CC=C[C@@H](C)[C@@H]1C=C[C@H](O)[C@@H](CO)O1	0.372 (inactive)	-0.472	0.0339 (inactive)	0.447 (inactive)	-0.27 (inactive)	-0.0707 (inactive)	0.338	0.418 (inactive)	-0.23 (inactive)	0.576
CC(CCN1CCCCc2nc(C)c(C)cc21)=NOC[C@@H](O)COCc1ccco1	0.721 (inactive)	-0.0559	1.56 (inactive)	0.279 (inactive)	0.876 (inactive)	0.343 (inactive)	0.327	-1.07 (inactive)	-0.199 (inactive)	-0.153
O=C1C[C@@H](O)[C@@H](O)[C@@H]2[C@@H]3C(=O)N(Cc4ccccc4)C(=O)[C@@H]3CC[C@@H]12	-0.861 (inactive)	-0.0559	-0.0483 (inactive)	0.141 (inactive)	0.0313 (inactive)	-0.014 (inactive)	-0.224	1.04 (inactive)	0.286 (inactive)	-0.0644
COC(=O)[C@@H]1CC[C@H](C)[C@@H](c2ccc(C)cc2)N1C(=O)c1ccc(C=NOCC[C@@H]2C=C[C@H](OC(C)=O)[C@@H](COC(C)=O)O2)cc1	0.118 (inactive)	-0.111	3.09 (inactive)	0.897 (inactive)	0.533 (inactive)	0.858 (inactive)	-0.994	-1.19 (inactive)	0.605 (inactive)	-0.134
CO[C@H]1COC(=O)[C@@H]2CCCN2C(=O)CC=C[C@@H](C)[C@H](OC)COC(=O)[C@@H](OCc2ccccc2)C=C[C@@H]1C	-0.33 (inactive)	-0.147	0.946 (inactive)	-0.82 (inactive)	-0.0897 (inactive)	-1.41 (inactive)	0.917	0.291 (inactive)	0.275 (inactive)	0.245
COC(=O)[C@@H]1CC[C@H](C)[C@@H](c2ccc(C)cc2)N1C(=O)c1ccc(C=NO[C@@H](C)c2cn([C@H](CO)Cc3ccccc3)nn2)cc1	0.442 (inactive)	-0.0615	4.57 (inactive)	1.12 (inactive)	0.809 (inactive)	0.907 (inactive)	0.406	-3.24 (inactive)	-1.13 (inactive)	-3.8
COC(=O)[C@H]1O[C@@H](c2c(OC)c(OC)c(C)c(OC)c2OC)[C@H](C)[C@@H](O)[C@H]1C	0.855 (inactive)	-0.0505	0.516 (inactive)	0.183 (inactive)	0.92 (inactive)	0.587 (inactive)	0.817	0.933 (inactive)	0.792 (inactive)	0.194
COC(=O)CC=C[C@@H](C)[C@@H](C=NOC[C@H]1O[C@H](c2ccccc2)C=C[C@@H]1Oc1ccc(OC)cc1)OC	-0.425 (inactive)	-0.148	4.7 (inactive)	1.15 (inactive)	-0.469 (inactive)	0.393 (inactive)	-0.516	-0.323 (inactive)	0.338 (inactive)	-0.549
CC(C)=CCCC(C)=CCON=C1C[C@@H](O)[C@@H](O)[C@@H]2[C@@H]3C(=O)N(C[C@@H]4CCCO4)C(=O)[C@@H]3CC[C@H]12	-0.249 (inactive)	-0.0501	2.57 (inactive)	0.847 (inactive)	0.193 (inactive)	0.55 (inactive)	0.659	0.0784 (inactive)	0.256 (inactive)	-2.11
CCCNC(=O)OC[C@H]1O[C@H](CCON=C(C)CCN2CCc3nc(CC)c(CC)cc3C2)C=C[C@@H]1Oc1ccc(OC)cc1	-0.611 (inactive)	-0.0949	8.46 (active)	1.12 (inactive)	1.66 (inactive)	0.539 (inactive)	0.58	-3.19 (inactive)	-1.7 (inactive)	-3.32
CC(=O)OC[C@H]1OC(ON=CC[C@@H]2C=C[C@H](OC(C)=O)[C@@H](COC(C)=O)O2)[C@H](OC(C)=O)[C@@H](OC(C)=O)[C@@H]1OC(C)=O (stereo not given in full)	-0.0016 (inactive)	0.315	0.202 (inactive)	0.0995 (inactive)	0.153 (inactive)	0.22 (inactive)	-0.999	0.00176 (inactive)	0.186 (inactive)	0.0378
CCN1C(=O)[C@H]2[C@H]3[C@H](O)[C@H](O)CC(=NNC(=O)OCc4ccc(OC)cc4)[C@@H]3CC[C@H]2C1=O	-0.382 (inactive)	0.238	1.09 (inactive)	0.195 (inactive)	-0.703 (inactive)	0.181 (inactive)	0.117	-0.13 (inactive)	0.659 (inactive)	-0.0409
O=C1C2=CC[C@H]3C(=O)N(c4cccc(Oc5ccccc5)c4)C(=O)[C@H]3[C@H]2[C@H](O)[C@@H]2O[C@H]12	-0.462 (inactive)	-0.103	-0.0001 (inactive)	-0.295 (inactive)	-0.081 (inactive)	0.157 (inactive)	-0.194	0.042 (inactive)	0.605 (inactive)	0.4
COC(=O)CC=C[C@@H](C)[C@@H](C=NO[C@H](C)c1cn([C@H](CO)Cc2ccccc2)nn1)NS(=O)(=O)c1ccc(C)cc1	-0.0528 (inactive)	0.173	2.17 (inactive)	0.674 (inactive)	0.605 (inactive)	0.22 (inactive)	-1.07	0.679 (inactive)	0.685 (inactive)	-0.0369
